Rows were chosen to be rich in hits. Some 2.4% of all compounds tested hit in one or more screens of this group.
D2 ag-1 – Beta-Arrestin HTS for Positive Allosteric Modulators of the Human D2 Dopamine Receptor: Agonists; DiscoveRx PathHunter D2 beta-arrestin, luminescence, 90 min; 100% = 57 uM dopamine signal; activation, % (concentration not given with the values); 0.084% of 360,000 active; in the data active = activation above about 40%; inconclusive = between about 15% and that limit
Target sequence (P14416 whole entry, looked up): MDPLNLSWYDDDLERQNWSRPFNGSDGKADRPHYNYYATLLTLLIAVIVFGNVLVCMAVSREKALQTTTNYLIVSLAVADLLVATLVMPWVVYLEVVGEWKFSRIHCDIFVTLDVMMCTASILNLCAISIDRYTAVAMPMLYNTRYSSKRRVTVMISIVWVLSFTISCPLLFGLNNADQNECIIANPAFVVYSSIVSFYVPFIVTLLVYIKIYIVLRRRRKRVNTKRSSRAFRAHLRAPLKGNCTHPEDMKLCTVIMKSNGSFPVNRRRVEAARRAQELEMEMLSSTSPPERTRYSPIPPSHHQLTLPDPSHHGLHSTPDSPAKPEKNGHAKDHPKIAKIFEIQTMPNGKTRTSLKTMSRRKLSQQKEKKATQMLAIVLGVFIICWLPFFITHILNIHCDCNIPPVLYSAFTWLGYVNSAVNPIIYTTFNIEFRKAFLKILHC
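DiscoveRx PathHunter D2 beta-arrestin cells (2,100/well) attached overnight, then compound-stimulated 90 min at 37 C in HBSS/10 mM HEPES/0.1% Tween-20 buffer; beta-galactosidase complementation read by luminescence after 1 h at ambient temperature. Dopamine 57 uM final (EC100) as control.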
D2 antag – HTS Assay for Allosteric Antagonists of the Human D2 Dopamine Receptor: Primary Screen for Antagonists; HEK293 TREx D2 cells, calcium flux, dopamine EC80; inhibition, % at 10 µM; 2% of 340,000 active; AID 485344, 2010; in the data active = inhibition above about 30%; inactive = below that, where a call was filed; note: 0% is about no effect
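Inhibition of EC80 dopamine-driven calcium flux, recorded kinetically, defines activity here; cells are a tetracycline-induced HEK293 T-REx line expressing force-coupled D2.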
D2 ag-2 – HTS Assay for Allosteric Agonists of the Human D2 Dopamine Receptor: Primary Screen for Agonists | D(2) dopamine receptor (Homo sapiens), P14416 | HEK293 T-REx D2 cells, calcium flux agonist mode | activation, % at 2 µM | 0.53% of 340,000 active;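 active = activation over 3 SD above normal in the single-dose calcium agonist read, cut at about 30% in these data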; note: 0% is about no effect
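HEK293 Trex D2 cells, tetracycline-induced, o/n 30 C 5% CO2; no-wash Ca dye, RT 30–90 min; 10-cycle baseline, 23 nl cpd added, kinetic Ca read 180 s; agonist hits = positive Ca response.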
D2 PAM-1 – Beta-Arrestin HTS for Positive Allosteric Modulators of the Human D2 Dopamine Receptor: Potentiators | 0.23% of 360,000 active | DiscoveRx D2 beta-arrestin cells, luminescence, 90 min; 100% = 57 uM dopamine signal | D(2) dopamine receptor (Homo sapiens), P14416 | potentiation, % (test concentration not listed); in the data active = potentiation above about 50%; inconclusive = mostly about 30% to 49%
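PathHunter beta-arrestin assay in DiscoveRx D2 cells. Compounds were added with an EC20 of dopamine (50 nM final) for 90 min at 37 deg C. Luminescence was read 1 h after detection reagent, with 57 uM dopamine as the EC100 control.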
D2 PAM-2 – HTS Assay for Positive Allosteric Modulators of the Human D2 Dopamine Receptor: Primary Screen for Potentiators. D(2) dopamine receptor (Homo sapiens), P14416. HEK293 T-REx D2, calcium flux, EC20 dopamine potentiation. potentiation, % at 10 µM. 0.34% of 340,000 active;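 active = potentiation over 3 SD above the plate norm, cut at about 30% in these data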; note: 0% is about no effect
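Tetracycline-induced Hek293 Trex D2 cells, force-coupled to calcium, loaded with no-wash calcium dye. Compound added with 180 s kinetic read for agonism, then EC20 dopamine and a further 180 s read for potentiation.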
The depositor's hits bear a star; ? = inconclusive; nt = no result shown; ! = not active in a repeat.

SMILES	D2 ag-1	D2 antag	D2 ag-2	D2 PAM-1	D2 PAM-2
CC1CCc2c(sc(NC(=S)NC(=O)c3ccccc3)c2C#N)C1 (stereo not drawn)	-2	37*	-1	-1	7
COc1cccc(C(=O)O/N=C(\N)c2ccc([N+](=O)[O-])cc2)c1	?	-7	0	136*	1
O=c1c2c3c(sc2n(Cc2ccccc2F)c(=O)n1-c1ccc(Cl)cc1)CCCC3	nt	nt	0	nt	14
COc1ccc(N(Cc2cccs2)C(=O)COc2cc(C)c(Cl)c(C)c2)cc1	nt	nt	3	nt	-3
COc1ccc(CNC(=O)CCNS(=O)(=O)c2cc(Br)cnc2N)cc1	-3	-5	0	-5	46*
COc1ccccc1CNC(=O)c1cnn2c(C)c(Cc3ccc(F)cc3)c(C)nc12	nt	nt	1	nt	-7
CCOc1ccc2nc(NC(=O)c3nc(SCc4ccccc4F)ncc3Cl)sc2c1	nt	nt	0	nt	4
CC(C)Nc1nc(Cl)nc(NC2CCCCC2)n1	-1	-6	-1	-1	-4
CCC(C)c1ccc(S(=O)(=O)N2CCN(CC(O)COCC3CCCO3)CC2)cc1 (stereo not drawn)	-4	33*	-1	-9	-9
Cc1cccc(Nc2nc(Cl)ncc2F)c1C	-2	0	0	-1	-16
Cc1oc2ccc(O)cc2c1C(=O)c1ccc([N+](=O)[O-])cc1	7	-3	0	54*	1
Nc1ccc2nc(CCc3ccccc3)[nH]c2c1	-1	-9	-1	-2	0
c1ccc(-c2ncc(CSc3nncn3-c3ccccc3)s2)cc1	-4	nt	nt	-20	nt
O=C1CCCN1c1ncc(S(=O)(=O)c2ccc([N+](=O)[O-])cc2)s1	?	-12	1	54*	5
CCOc1ccc(OCC(=O)OCc2csc(CC(=O)Nc3ccccc3C)n2)cc1	1	7	1	6	42*
Cc1ccc(CNc2ccc(O)cc2)cc1	?	-6	1	70*	nt
CCc1cccc(CC)c1NC(=O)C(Cc1ccccc1)NS(=O)(=O)c1cccc2nsnc12 (stereo not drawn)	nt	nt	0	nt	-9
COCc1cc(C)nc2sc3c(c12)NC(c1ccc(NC(C)=O)cc1)N(c1ccc(C)cc1)C3=O (stereo not drawn)	nt	nt	2	nt	24
CC(=O)Nc1sc(N/N=C\c2ccccc2Cl)nc1-c1cccs1	14	-11	-1	55*	23
COc1cc(OC)c(CNC2CCCCCC2)cc1Br	-6	49*	-1	-13	-2
CC(=O)N1c2ccc(S(=O)(=O)N3CCC(C(=O)Nc4cccc(C)c4)CC3)cc2CC1C (stereo not drawn)	-2	-6	-1	-36	15
c1c(C2CCCCC2)n[nH]c1CN1CCCCC1	-1	40*	0	-42	-22
CC(=O)Nc1ccc(NC(=O)COc2cc(O)c3c(c2)OC(C)(C)CC3=O)cc1	-3	-12	3	-9	-2
COc1ccc(NC(=O)c2ccccc2N(Cc2ccccc2)S(C)(=O)=O)cc1	-4	0	3	-11	-8
COc1cccc(OC)c1OCCCNC1CCCC1	-4	48*	0	-3	-30
SMILES	D2 ag-1	D2 antag	D2 ag-2	D2 PAM-1	D2 PAM-2
O=C(Nc1cccc(C(F)(F)F)c1)c1cc2c(s1)-c1ccccc1OC2	-2	40*	0	-13	-16
Cc1cc2c(s1)Nc1ccccc1N=C2N1CCN(C)CC1	nt	77*	nt	nt	nt
Cc1ccc(S(=O)(=O)N2CCN=C2SCc2ccc(Cl)c(Cl)c2)cc1	-2	30*	1	4	-4
COc1ccccc1C(=O)Nc1ccnn1C1CCN(Cc2cn(C)c3ccccc23)CC1	3	62*	0	-10	-23
COc1cc(OC)c(C2=NOC(C(=O)NCc3cccnc3)C2)cc1Cl (stereo not drawn)	3	-1	0	54*	2
COc1ccc(-n2cc(C(=O)Nc3ccccc3C#N)c3ccccc3c2=O)cc1	nt	nt	0	nt	7
COc1ccccc1CNC(=O)COC(=O)c1n[nH]c2ccccc12	-1	-4	-1	-8	-2
CCCS(=O)(=O)NC(=O)C1(C)CCN(C(=O)c2cccs2)C1 (stereo not drawn)	-3	nt	nt	-5	nt
COc1ccc(C2CNC(=O)C2)cc1OC1CCCC1 (stereo not drawn)	-4	71*!	70*!	-2	-4
OC(CN1CCN(c2ccccc2Cl)CC1)c1ccccc1 (stereo not drawn)	2	86*	7	-12	-21
Cc1ccc2c(=O)cc(C(=O)Nc3c(C(=O)c4ccc(F)cc4)oc4ccccc34)oc2c1C	nt	nt	0	nt	-2
COc1ccc(C(=O)C(C)OC(=O)c2sc(C)nc2C)cc1 (stereo not drawn)	2	31*	0	-2	23
COc1ccc(C(=O)Nc2ccc(C(F)(F)F)n(C)c2=O)cc1	1	9	0	-6	-6
COC(=O)C1C(O)CCC2CN3CCc4c([nH]c5ccccc45)C3CC21 (stereo not drawn)	3	50*	-2	-8	-23
C=C(C)Cn1c(SCC(=O)O)nnc1-c1ccccc1	1	-6	-1	-1	5
O=Nc1c(O)c2ccccc2c2ccccc12	11	nt	nt	67*	nt
Cc1ccc(Cl)cc1N1CCN(C(=O)C2CCN(S(=O)(=O)c3cn(C)cn3)CC2)CC1	nt	nt	0	nt	7
Cc1ccc(C(=O)Nc2cccc(C(=O)N/N=C/c3ccc(F)cc3)c2)cc1	2	31*	-2	-15	-24
Cc1cccc(OCCCC(=O)Nc2ccc(S(=O)(=O)Nc3nccs3)cc2)c1C	-2	-6	-1	7	6
N#Cc1ccccc1NC(=O)Cn1cnc2onc(-c3cccc(F)c3)c2c1=O	nt	nt	-1	nt	2
COCCCNCCCOc1ccc(C)cc1Br	-5	38*	1	-31	-36
O=C(Nc1cccc(C(=O)OCc2cc(=O)n3c4c(sc3n2)CCCC4)c1)c1cccc(F)c1	nt	nt	nt	nt	5
CN(CC(=O)Nc1ccc(F)c(F)c1F)C(=O)Cc1ccc2c(c1)OCCO2	1	35*	0	1	-1
CCN(C[C@H]1N[C@@](CC)(C(=O)OC)[C@H]2C(=O)N(Cc3ccccc3)C(=O)[C@@H]12)C(=O)c1ccc(C(C)(C)C)cc1	?	nt	nt	57*	nt

Bioassay records deposited in PubChem BioAssay by National Center for Advancing Translational Sciences (NCATS).
